Inconclusive results are not listed. Where a call stands in place of a potency, no number is given. Calls of active or inactive are those of the source. The call rests on the fitted dose curve; in most records, active means well fitted inhibition curve with a large enough effect; inconclusive means small, poorly fitted or top-dose-only effect; inactive means flat fitted curve, though single readings scatter.
Each compound was assayed against Ubiquitin carboxyl-terminal hydrolase 1 (Homo sapiens) (UniProt O94782) (assay: Inhibitors of USP1/UAF1: Pilot qHTS (AID 504865; further: nearly all actives have a fitted effect of over 35% in size)). Conditions: purified USP1/UAF1, Ub-rhodamine cleavage fluorescence; series mostly up to 114 µM.
In short: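 USP1/UAF1 complex (1nM) preincubated with compound 15 min at room temperature, then Ub-Rho substrate (150nM final) added. Fluorescence read kinetically at 480/540 nm, 6 reads every 60 seconds. Buffer: 50mM HEPES pH 7.8, 0.5mM EDTA, 0.1 mg/ml BSA, 1mM TCEP, 0.01% Tween-20.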
Potency means the concentration at half of the fitted maximal effect.

Sequence of Ubiquitin carboxyl-terminal hydrolase 1 (Homo sapiens) (O94782 whole entry, looked up): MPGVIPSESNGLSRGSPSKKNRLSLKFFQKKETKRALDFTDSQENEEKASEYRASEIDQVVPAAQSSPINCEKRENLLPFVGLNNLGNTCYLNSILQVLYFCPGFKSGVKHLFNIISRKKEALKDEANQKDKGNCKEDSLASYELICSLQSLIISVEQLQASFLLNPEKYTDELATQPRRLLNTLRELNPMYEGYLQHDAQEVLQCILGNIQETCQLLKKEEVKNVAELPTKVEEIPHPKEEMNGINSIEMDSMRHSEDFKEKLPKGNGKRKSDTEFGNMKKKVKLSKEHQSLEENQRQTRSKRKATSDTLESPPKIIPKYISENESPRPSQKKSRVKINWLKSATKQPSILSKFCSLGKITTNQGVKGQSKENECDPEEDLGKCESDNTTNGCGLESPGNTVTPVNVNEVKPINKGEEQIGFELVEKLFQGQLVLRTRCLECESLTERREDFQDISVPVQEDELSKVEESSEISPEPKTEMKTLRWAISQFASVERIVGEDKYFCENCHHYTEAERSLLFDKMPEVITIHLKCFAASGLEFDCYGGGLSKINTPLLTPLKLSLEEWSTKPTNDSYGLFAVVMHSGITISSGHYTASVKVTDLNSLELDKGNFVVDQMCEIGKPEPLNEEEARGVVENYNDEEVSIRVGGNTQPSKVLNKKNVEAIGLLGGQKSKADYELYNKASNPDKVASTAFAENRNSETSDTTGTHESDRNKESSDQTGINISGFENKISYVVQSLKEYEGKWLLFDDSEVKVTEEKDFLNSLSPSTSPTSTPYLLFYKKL

Question: Which Potency does the source give for `O=C(Oc1ccccc1C(=O)O)c1ccccc1O` here?
Answer: The Potency was “inactive”.

Question: `CCCCN1CCCC[C@H]1C(=O)Nc1c(C)cccc1C` was tested. Which Potency did it give?
Answer: The Potency was “inactive”.

Question: `CCCCN(CCCC)CCCOC(=O)c1ccc(N)cc1` was tested. Which Potency did it give?
Answer: Its Potency is “inactive”.

Question: Which Potency does the source give for `Nc1ccc(S(=O)(=O)Nc2ccccc2)cc1` here?
Answer: Its Potency is “inactive”.

Question: How did the Potency turn out when `CCN(CC)CCNC(C(=O)OCCC(C)C)c1ccccc1` (centres undefined) was run?
Answer: The Potency was “inactive”.

Question: Which Potency does the source give for `O=S(=O)(O)c1cc(I)c(O)c2ncccc12` here?
Answer: The Potency was “inactive”.

Question: With `CC1(C)CO[C@@H](CC(=O)O)CN1` as the compound, how does the Potency read?
Answer: Its Potency is “inactive”.

Question: With `O=C(O)CC(O)C(=O)O` (centres undefined) as the compound, how does the Potency read?
Answer: The Potency was “inactive”.

Question: With `CN1CCC[C@@H]1Cc1c[nH]c2ccc(CCS(=O)(=O)c3ccccc3)cc12` as the compound, how does the Potency read?
Answer: The Potency was “inactive”.

Question: How did the Potency turn out when `O=Cc1ccccc1C=O` was run?
Answer: Its Potency is 50.1 µM (active).

Question: How did the Potency turn out when `Cn1cc[nH]c1=S` was run?
Answer: The Potency was “inactive”.

Question: `O=C(O)c1ccccc1O` was tested. Which Potency did it give?
Answer: The Potency was “inactive”.

Question: For `Oc1ccc(C(O)CNCCCCCCNCC(O)c2ccc(O)c(O)c2)cc1O` (centres undefined), which Potency is on record?
Answer: The Potency was “inactive”.

Question: With `CC1(C)OC(=O)NC1=O` as the compound, how does the Potency read?
Answer: Its Potency is “inactive”.

Question: Which Potency does the source give for `COc1cc(C(=O)N2CCOCC2)cc(OC)c1OC` here?
Answer: Its Potency is “inactive”.

Question: How did the Potency turn out when `CC(COc1ccccc1)NC(C)C(O)c1ccc(O)cc1` (centres undefined) was run?
Answer: Its Potency is “inactive”.

Question: For `O=C1NC(=O)[C@@]2(CCOc3ccc(F)cc32)N1`, which Potency is on record?
Answer: The Potency was “inactive”.

Question: How did the Potency turn out when `CN1CCCCC1CCN1c2ccccc2Sc2ccc(S(C)=O)cc21` (centres undefined) was run?
Answer: The Potency was “inactive”.

Question: `CCn1cc(C(=O)O)c(=O)c2cnc(N3CCNCC3)nc21` was tested. Which Potency did it give?
Answer: Its Potency is “inactive”.

Question: For `CCOC(CN1CCN(CC(C)C(=O)c2ccccc2)CC1)c1ccccc1` (centres undefined), which Potency is on record?
Answer: Its Potency is “inactive”.

Question: For `Cc1ccc(C(C)C)cc2c(C)ccc1-2`, which Potency is on record?
Answer: The Potency was “inactive”.

Question: How did the Potency turn out when `Cc1cc2c(cc1S(N)(=O)=O)S(=O)(=O)CCC2` was run?
Answer: The Potency was “inactive”.

Question: How did the Potency turn out when `O=C(O)c1ccccn1` was run?
Answer: Its Potency is “inactive”.

Question: Which Potency does the source give for `Cn1c(=O)c2c(ncn2CC2OCCO2)n(C)c1=O` here?
Answer: Its Potency is “inactive”.
